Most compounds without a hit are left out; they make up all but 1.7% or so of the library.
GLP1R ag = agonists of human GLP-1 receptor; P43220; HEK293 GLP-1R CRE-luciferase, luminescence, 4-6 h; cells express a hypersensitive GLP-1R form; Potency, µM (series often up to 45.6 µM), for the others: at the highest dose activation, actives largely listed as activators; 380,000 compounds, 0.007% hits; AID 624172; further: % of control where 0% means no effect
HEK293 tox = cytotoxicity counter-screen for GLP-1 receptor inverse agonists. HEK293 cAMP-luciferase reporter cells, luminescence, 24 h. Potency, µM (top dose mostly 38.3 µM), for the others: at the highest dose activity change, negative = inhibition, actives largely listed as inhibitors. 410,000 compounds, 0.13% hits;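 further: loss of luciferase light is scored as toxicity; on the % scale 0 is the no-effect control and ±100 the full control effect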
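A 23 nL compound transfer followed 12 hours of cell culture at 37 deg C; exposure then lasted 24 hr. Luciferase assay detection reagent was dispensed and plates read for luminescence after a 12 min room-temperature wait.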
GLP-1R inv ag = GLP-1 receptor (human) inverse agonism; AID 624417; 410,000 compounds, 1.6% hits; P43220; Potency, µM (doses to about 38.3 µM), for the others: top-dose activity change, negative = inhibition, most hits filed as inhibitors; HEK293 GLP-1R CRE-luciferase, luminescence, 24 h; GLP-1R form is constitutively active; further: on the % scale 0 is the no-effect control and ±100 the full control effect; nearly all actives have a fitted effect of over 55% in size
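Inverse agonism was detected as reduced cAMP-driven luciferase luminescence after 24 h compound treatment. The cells were HEK293 clones expressing constitutively active human GLP-1R with the reporter. Reporter-only and GPR119 cell lines served as counterscreen controls.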
PTHR1 agonist = PTHR1 (human) receptor agonism. Q03431. HEK293 GP2 PTHR1 cells, GloSensor cAMP luminescence, 1 h. Potency, µM (titrated, usually from 115 µM), inactives show top-dose activation, actives largely listed as activators. 410,000 compounds, 0.075% hits. AID 743266; further: nearly all actives have a fitted effect of over 55% in size
Target sequence (Q03431 whole entry, looked up): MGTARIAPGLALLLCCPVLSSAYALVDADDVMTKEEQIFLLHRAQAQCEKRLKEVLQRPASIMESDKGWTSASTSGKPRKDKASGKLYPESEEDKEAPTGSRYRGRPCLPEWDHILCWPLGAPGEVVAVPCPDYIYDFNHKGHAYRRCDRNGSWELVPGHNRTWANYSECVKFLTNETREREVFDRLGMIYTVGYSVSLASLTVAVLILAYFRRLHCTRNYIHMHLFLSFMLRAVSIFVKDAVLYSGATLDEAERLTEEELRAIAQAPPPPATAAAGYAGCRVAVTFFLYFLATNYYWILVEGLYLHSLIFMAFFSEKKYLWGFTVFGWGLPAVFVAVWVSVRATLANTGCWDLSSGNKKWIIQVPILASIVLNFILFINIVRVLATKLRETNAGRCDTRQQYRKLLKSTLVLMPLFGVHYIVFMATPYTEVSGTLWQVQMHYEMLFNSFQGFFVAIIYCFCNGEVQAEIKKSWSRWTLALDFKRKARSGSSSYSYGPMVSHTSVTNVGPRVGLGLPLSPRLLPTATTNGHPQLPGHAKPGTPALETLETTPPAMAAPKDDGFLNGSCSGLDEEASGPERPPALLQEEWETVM
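HEK-293-derived GP2 cells expressing PTHR1 and a GloSensor cAMP reporter, 3,000/well, plated overnight, given luciferin plus IBMX (each 0.5 mM as added) for 1 h at 37 °C, then compound for 1 h at 37 °C. Luminescence was read after 15 min at room temperature.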
* hit, by the source's call; i = inactive; ? = inconclusive; / = no result shown; [ ] = dose if it differs, or a comment. The call rests on the fitted dose curve; in most records, active means well fitted curve in the direction sought with a large enough effect; inconclusive means small, poorly fitted or top-dose-only effect, or another doubt; inactive means no such curve, though single readings can be large; an effect the other way counts as inactive or inconclusive. Potency means the concentration at half of the fitted maximal effect.

SMILES	GLP1R ag	HEK293 tox	GLP-1R inv ag	PTHR1 agonist
CCN(CC)CCNc1ccc(CO)c2oc3cc(Cl)ccc3c(=O)c12	-3%	-16%	4.5µM*	i
COC(=O)c1c(NC(=O)CCCOc2cccc(C)c2)sc2c1C(C(=O)OC)CC2 (configuration not stated)	/	1%	?	-36%
CCn1c(SCC(=O)Nc2nc(-c3ccccc3)cs2)nnc1-c1ccccc1	-2%	1%	10µM*	-91%
CCN1CC(CN(C)Cc2cn(-c3ccc(C)cc3)nc2-c2ccc(F)cc2)CC1=O (configuration not stated)	13%	4%	?	-10%
COc1ccc(CNCc2cccc3ccccc23)cc1	0%	1%	?	i
O=C(Nc1ccc2c(c1)N(C1CCCC1)C(=O)c1ccccc1S2)c1ccccc1F	/	14%	?	-35%
CCN(CC(=O)Nc1c(F)cccc1F)C(=O)c1cc(-c2cccs2)nn1-c1ccccc1	-17%	?	10µM*	-12%
CCC(CC)C(=O)Nc1c(C(=O)N2CCN(c3ccccc3F)CC2)oc2ccccc12	/	2%	?	-17%
CCCCC(=O)NC(c1ccccc1Cl)c1ccc2cccnc2c1O (configuration not stated)	1%	?	?	-8%
CC(/C=N/NC(=O)c1nnn(-c2nonc2N)c1CN1CCCCC1)=C\c1ccccc1	4%	-3%	?	3%
O=C(Nc1cccc(OC(F)(F)F)c1)C1Cc2c(-c3ccccc3Oc3ccccc3)ccnc2O1 (configuration not stated)	4%	-3%	13µM*	-11%
CCN(CC)CCn1c2c(c(SCC(=O)Nc3cccc(C(F)(F)F)c3)nc1=O)CCC2	/	0%	8%	-12%
O=C(C[C@@H]1C/C=C\C[C@@H](Cc2ccc(F)cc2)C(=O)OCCNC1=O)NCCO	-3%	6%	-8%	-22%
CSc1nn(Cc2cccc(Cl)c2)c(N(C(C)=O)C(C)=O)c1S(=O)(=O)c1ccccc1	-4%	-13%	13µM*	-16%
COc1cccc(C(=O)N2CCc3c([nH]c4ccccc34)C2c2ccc(SC)cc2)c1 (configuration not stated)	/	-13%	7.9µM*	9%
O=C(Nc1ccc(C(F)(F)F)cc1)C1CCCN(S(=O)(=O)c2cccc3cccnc23)C1 (configuration not stated)	/	0%	?	-81%
Cc1ccc(CNC(=O)c2ccc(C)c(S(=O)(=O)N3CCCCC3)c2)cc1	11%	-31%	?	-11%
O=C(Oc1cccc2cccnc12)c1ccco1	-1%	?	10µM*	i
NC(=O)[C@H]1CC2(CC(c3cccc(NC(=O)COc4ccc(Cl)cc4)c3)=NO2)CN1C(=O)C(c1ccccc1)c1ccccc1 (some centres not stated)	-4%	?	5.6µM*	-15%
Cc1cc(/C=C\c2ccc3cc(N(C)C)ccc3[n+]2C)c(C)n1-c1ccccc1	0%	?	2µM*	-64%
Cc1cc(Nc2ccc(Cl)cc2)nc(NCc2ccccc2)n1	?	?	11µM*	-21%
O=C(CO)NCCCOc1cccc(CN2CCCCC2)c1	2%	/	/	/
Cc1cc(C)cc(Oc2nc3c(C)cccn3c(=O)c2/C=C(\C#N)c2nc3ccccc3s2)c1	/	9%	6%	-2%
C[n+]1ccc(/C=N/Nc2nc(Cl)c(C#N)c(Cl)c2Cl)cc1	-7%	10µM*	30%	-14%
N/C(=N\OC(=O)c1ccc(Cl)cc1Cl)c1ccccn1	-5%	-1%	5.6µM*	-38%
SMILES	GLP1R ag	HEK293 tox	GLP-1R inv ag	PTHR1 agonist
CCc1ccc(C(=O)NC(Cc2c[nH]c3ccccc23)C(=O)OCC(=O)c2ccc(Br)cc2)cc1 (configuration not stated)	/	7%	?	4%
O=C(O)c1ccc(/C=C/c2ccc3cccc(O)c3n2)cc1	7%	-7%	73%	-28%
Cc1ccc(CSc2nnc(CCCCCNC(=O)OC(C)(C)C)o2)cc1	21%	16%	?	-18%
CN(CCc1ccccc1)C(=O)c1cccc(NC(=O)Cc2cccc(NC(=O)C3CCCN(C(=O)c4ccccc4)C3)c2)c1 (configuration not stated)	-2%	0%	-21%	-38%
Cc1cccc2cc(CN(Cc3ccccc3)C(=O)c3cccc(F)c3)c(Cl)nc12	-2%	-6%	11µM*	-5%
Cc1ccc(N=C2SC(C(=O)Nc3ccc(OC(F)(F)F)cc3)C(N)=C2C(=O)Nc2c(C)cc(C)cc2C)cc1 (configuration not stated)	-4%	?	2.8µM*	-24%
O=C(CCCNC(=O)c1ccc(Cl)cc1)Nc1cccc(S(=O)(=O)N2CCCCC2)c1	7%	3%	?	-35%
CC1(C(=O)Nc2ccc(Cl)c(Cl)c2)CCN1C(=O)CC1CCCC1 (configuration not stated)	5%	1%	14µM*	-36%
N#Cc1c(NC(=O)c2ccccc2Cl)n(Cc2ccccc2)c2nc3ccccc3nc12	-3%	123%	?	i
Cc1c(C)n(CC(O)CNc2ccccc2)c2ccccc12 (configuration not stated)	11%	7%	10µM*	-7%
CC(=O)C1=C(c2ccc(C)cc2)N(C(C)=O)n2c(nnc2-c2ccccc2)S1	/	10%	12%	7%
CC1=CC(C)(C)NC(=S)N1C(C)c1ccccc1 (configuration not stated)	7%	10µM*	?	-6%
S=C(NCc1cccnc1)Nc1cc(Cl)cc(Cl)c1	2%	-1%	10µM*	-22%
Cc1cc(-c2nc3ccccc3s2)ccc1N	-16%	19%	7.9µM*	-27%
O=C(N/N=C/c1c(F)cccc1Cl)C1CC1	6%	-22%	11%	-11%
CC1=C(c2ccc(C)c(C)c2)S(=O)(=O)N=C1N1CCC(C(=O)Nc2cccc(F)c2)CC1	/	0%	?	-15%
O=C(Oc1coc(CSc2ncccn2)cc1=O)c1cccc([N+](=O)[O-])c1	0%	-4%	20%	i
Cc1ccc(N2C(=O)N3[C@H](c4ccc(Cl)cc4)[C@@H]4C(=O)N(C5CCCCC5)C(=O)[C@@H]4[C@]3(Cc3ccccc3)C2=O)cc1	-2%	-2%	?	-35%
COc1ccc(C(O)(c2ccccc2OC)C(CN2CCOCC2)c2ccccc2)cc1 (configuration not stated)	1%	-1%	10µM*	-28%
O=C(NCCC1=CCCCC1)C1CCCN(S(=O)(=O)c2cccc3cccnc23)C1 (configuration not stated)	1%	?	7.9µM*	-94%
Cc1ccc(CNC(=O)c2ccc(CSCc3ccccc3Cl)o2)cc1	/	9%	?	-8%
CCOc1ccc(NC(=O)CCCc2nc(-c3cccc(OC)c3)no2)cc1	/	-2%	-13%	-17%
CCCNC(=O)c1onc(CSc2ccccc2)c1C(=O)NCCC	-4%	7%	?	-18%
CCOc1cc(CNCCO)cc(Br)c1OCc1cccs1	-1%	8%	?	-13%
CC(C)(C)c1ccc(OCC(O)CN2CCN(C(=O)c3ccccc3)CC2)cc1 (configuration not stated)	6%	-11%	10µM*	-2%
CC(C)CC(N)c1cn([C@@H](CCC(=O)O)C(=O)N2CCNCC2)nn1 (some centres not stated)	8%	8%	11%	-18%
CN(C)c1ccc(/C=N/Nc2nc3ccccc3o2)cc1	0%	-22%	3.5µM*	-28%
